# Screens deposited in PubChem by Corson Lab, School of Medicine, Indiana University.
# The full list was thinned out, with hits kept by preference.
# FECH inh: inhibitors of human ferrochelatase; hit rate 3.3% among 20,000; P22830; purified FECH, Ni-mesoporphyrin absorbance 550 nm; calls only at 10 µM (by protocol);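 active = enzyme reaction rate more than 3 SD below the solvent-only control wells on the same plate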;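 also: lower slope than DMSO wells means FECH inhibition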
# Target sequence (P22830 whole entry, looked up): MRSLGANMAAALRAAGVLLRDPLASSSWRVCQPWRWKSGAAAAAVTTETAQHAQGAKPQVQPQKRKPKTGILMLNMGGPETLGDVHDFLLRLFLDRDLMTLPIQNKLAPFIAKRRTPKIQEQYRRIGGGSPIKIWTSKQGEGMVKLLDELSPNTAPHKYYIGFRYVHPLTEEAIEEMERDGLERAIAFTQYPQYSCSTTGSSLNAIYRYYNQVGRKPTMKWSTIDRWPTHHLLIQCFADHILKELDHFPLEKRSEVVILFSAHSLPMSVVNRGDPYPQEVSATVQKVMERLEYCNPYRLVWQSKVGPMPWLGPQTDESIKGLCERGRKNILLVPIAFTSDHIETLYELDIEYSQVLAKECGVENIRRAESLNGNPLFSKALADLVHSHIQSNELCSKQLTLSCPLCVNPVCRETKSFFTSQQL
# An asterisk follows results filed as active; i = inactive; + = active, no number.
SMILES,FECH inh
c1ccc2[nH]c(C3NCCc4[nH]cnc43)nc2c1 (stereo not given),+
Cc1ccc(C)c(CN2CCCN(Cc3ccccc3)S2(=O)=O)c1,i
CN1C(=O)C2(CCN(Cc3cc(-c4ccccn4)no3)CC2)c2ccccc21,i
CC(Cc1cccs1)NCCC(=O)N1CCCc2ccccc21 (stereo not given),i
Cc1cc(F)ccc1CC(=O)N1CCN(C)C(C(=O)O)C1 (stereo not given),i
